Compound activity from PubChem.
Compounds with a hit are over-represented: about 2.3% of the library has one in this group of screens.
aDG glyco up: alpha-DG glycosylation activation | actives 0.22% (n = 360,000) | AID 624168 | activation, % at 10 µM | Pro5-aDG cells, alpha-DG glycosylation AlphaScreen (IIH6); 0% Pro5, 100% B10-LARGE cell signal;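 active means activation of at least 8% versus controls, or a plate z-score of at least 8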;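 further: Pro5 are CHO cells carrying HIG-tagged alpha-DG that lacks glycosylation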
TAG inh: inhibitors of triacylglycerol accumulation | inhibition, % at 12.5 µM | actives 0.66% (n = 230,000) | H9c2 cells, Nile Red lipid (TAG) fluorescence; cells loaded with 200 µM oleic acid;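 active means pattern-corrected inhibition of lipid staining of at least 50% with the nuclear-stain viability signal not falling by more than 50%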
MIN6 prolif: MIN6 beta-cell proliferation induction | MIN6 cells proliferation, ATPlite luminescence, 48 h; cells starved in 0.2% serum; 100% = growth in 10% serum | AID 2380 | actives 0.29% (n = 330,000) | proliferation, % at 10 µM;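 active means compounds whose signal lies at least 3.5 SD above the mean of all wells on their plate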
FAS TE block: inhibitors of human fatty acid synthase thioesterase domain; P49327; recombinant FAS-TE, OMFH fluorogenic substrate, fluorescence endpoint; inhibition, % at 15 µM; actives 0.67% (n = 360,000);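 active means compounds whose normalised, plate-corrected inhibition of enzyme fluorescence in the single-dose primary screen is 50% or more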
Calpain2 inh: calpain II (pig) inhibition; actives 0.37% (n = 220,000); purified calpain II, fluorogenic peptide substrate, 30 min; inhibition, % at 16 µM;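 active means inhibition above about 50%, limit read from the data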
Cardio protect: modulators protecting cardiomyocytes from myocardial damage. H9c2 cardiomyocytes, H2O2 injury protection, ATPLite, 2 h. protection from H2O2 cell death, % at 20 µM. actives 0.63% (n = 360,000);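 active means compounds giving at least 50% protection of heart cells from peroxide-induced death in the single-dose screen, raw or plate-pattern-corrected value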
FAS-TE inh conf: confirmation of human fatty acid synthase thioesterase inhibitors. shares compounds with FAS TE block. AID 624325. recombinant FAS-TE, OMFH fluorogenic substrate, fluorescence. actives 45% (n = 2,300). inhibition, % at 15 µM;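 active means compounds inhibiting the enzyme by at least 50% at 15 µM in any one of the replicates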
Of the large screens only hits and unclear results are named; the others gave an inactive call (follow-up assays come after a bar, where shown).

COc1ccc(NCC(=O)N/N=C/c2cc([N+](=O)[O-])ccc2N2CCCC2)cc1	none (no result: TAG inh)
O=C(O)c1ccc(N/N=C/c2ccc(-c3ccc(Cl)cc3Cl)o2)cc1	TAG inh 53, FAS TE block 75 | FAS-TE inh conf 78
CCc1nc2c(OCc3ccc(Cl)cc3Cl)cccn2c1N(C=O)Cc1ccc(OC)cc1	FAS TE block 78 (no result: MIN6 prolif, Calpain2 inh) | FAS-TE inh conf 62
CCN1C(=O)[C@H]2[C@@H](c3ccc(C(F)(F)F)cc3)N[C@]3(CCCN(CC4CCCCC4)C3=O)[C@H]2C1=O	none (no result: MIN6 prolif, Calpain2 inh)
O=Cc1s/c(=N\S(=O)(=O)c2ccccc2)n(CCCCl)c1Cl	FAS TE block 76 (no result: MIN6 prolif) | FAS-TE inh conf 83
O=C(/C=C/c1cccc([N+](=O)[O-])c1)NCc1ccc2c(c1)OCO2	FAS TE block 68 (no result: TAG inh) | FAS-TE inh conf 82
N#CCCN(CCC#N)S(=O)(=O)c1ccc(C(=O)Nc2nc(-c3ccccc3)c(C(=O)c3ccccc3)s2)cc1	FAS TE block 58 | FAS-TE inh conf inactive
Cc1ccc(S(=O)(=O)c2cn(Cc3ccc(F)cc3)c3cc4c(cc3c2=O)OCO4)cc1	FAS TE block 58 (no result: TAG inh) | FAS-TE inh conf inactive
COC(=O)N1C(=O)[C@](c2ccccc2)(C2CCCCC2)N1C(=O)OC	FAS TE block 80, Cardio protect 56 (no result: Calpain2 inh) | FAS-TE inh conf 95
O=C(Nc1ccc2nc(N3CCOCC3)sc2c1)c1ccccc1	none (no result: Calpain2 inh)
CC1=C(O)C(=O)C(c2c(C)cc(C)c(Br)c2C)=C(O)C1=O	FAS TE block 68 (no result: MIN6 prolif, Calpain2 inh) | FAS-TE inh conf 78
Cc1ccc(NC(=O)CN2C(=O)CSc3ccc(S(=O)(=O)N4CCCCC4)cc32)cc1	FAS TE block 56 (no result: TAG inh, Calpain2 inh) | FAS-TE inh conf 42
Cn1cc(CNCc2cn(C)nc2-c2ccc(C3CCCCC3)cc2)cn1	none
CCc1nc2c(OCc3ccc(Cl)cc3)cccn2c1N(C=O)Cc1ccc(OC)cc1	FAS TE block 54 (no result: MIN6 prolif, Calpain2 inh) | FAS-TE inh conf 62
Cc1ccc(S(=O)(=O)Nc2ccc3c(c2)C(=O)N([C@@H](C)CO)C[C@@H](C)[C@@H](CN(C)S(=O)(=O)c2ccccc2)OCCCC[C@H](C)O3)cc1	FAS TE block 79 (no result: MIN6 prolif, Calpain2 inh) | FAS-TE inh conf inactive
CC(C)(C)c1ccc(Cn2cnc(-c3ccc([N+](=O)[O-])cc3)c2)cc1	FAS TE block 51 (no result: TAG inh) | FAS-TE inh conf inactive
Cc1ccc(S(=O)(=O)N2[C@@H](c3ccc(C(C)(C)C)cc3)C(C(=O)O)=CC[C@H]2c2ccc(Cl)cc2)cc1	FAS TE block 55 (no result: Calpain2 inh) | FAS-TE inh conf 49
Cc1cccc(C2=NN(c3ccccc3)[C@@H](C(=O)N3CCOC3=O)[C@@H]2c2ccc([N+](=O)[O-])cc2)c1	FAS TE block 92 (no result: MIN6 prolif, Calpain2 inh) | FAS-TE inh conf inactive
O=C(COc1ccccc1O)Nc1ccc(Cl)cc1	none
CC1(C(=O)NCc2cccc(Cl)c2)Cc2c(-c3cccc(C(N)=O)c3)ccnc2O1 (centres undefined)	none (no result: MIN6 prolif, Calpain2 inh)
CSc1nsc(SC)c1C(=O)N1CCN(S(=O)(=O)c2ccc(C)cc2)C1C (centres undefined)	none (no result: TAG inh)
COc1ccc(C(C(=O)NCC2CCCO2)N(C(=O)CNC(=O)c2cccs2)c2ccccc2C)cc1OC (centres undefined)	none
CCC1CCCCN1Cc1ccc(CNC(=O)CCc2nnc3ccc(N4CCCCC4)nn23)o1 (centres undefined)	none (no result: TAG inh, Calpain2 inh)
COc1ccc(C(=O)NCC(=O)OCc2ccc([N+](=O)[O-])cc2)cc1	FAS TE block 52 | FAS-TE inh conf inactive
c1ccc(Nc2nc(N3CCCCC3)nc(N3CCCCC3)n2)cc1	none
CCOC(=O)N1C(=O)[C@@](CC)(c2ccccc2)N1C(=O)OCC	none (no result: Calpain2 inh)
Cc1ccc(S(=O)(=O)N(C)C[C@@H]2OCCCC[C@@H](C)Oc3ccc(NS(=O)(=O)c4c(C)noc4C)cc3C(=O)N([C@H](C)CO)C[C@@H]2C)cc1	none (no result: MIN6 prolif, Calpain2 inh)
CCC(C)(C)c1ccc(OCCCC[n+]2cccc(C)c2)c(C(C)(C)CC)c1	none (no result: MIN6 prolif)
Cc1ccc2c(Cl)cc(Cl)c(OCC(=O)Nc3cc(S(=O)(=O)N(C)C)ccc3C)c2n1	FAS TE block 52 | FAS-TE inh conf inactive
O=C(NCc1cccc(C(F)(F)F)c1)c1ccc2nc([C@H]3C[C@H](O)[C@@H](CO)O3)[nH]c2c1	none (no result: MIN6 prolif, Calpain2 inh)
CCOC(=O)C(C(=O)NCc1ccc(F)cc1)c1ncc(C(F)(F)F)cc1Cl (centres undefined)	none (no result: TAG inh)
